# FMDV inh = blocks foot and mouth disease virus; FMDV antiviral cell-based qHTS; Potency, µM (doses to about 57.9 µM), for the others: at the top dose activity change, negative = inhibition, most hits filed as inhibitors; 410,000 compounds, 1.2% hits; AID 1159524; calls by dose curve; tested in HEK293T cells; further: read-out not given here; nearly all actives have a fitted effect of over 45% in size
# RE007 growth inh = less growth of the S. pombe RE007 Vpr strain | AID 651644 | Potency, µM (series often up to 92.2 µM), for the others: at the top dose activity change, negative = less growth, actives largely listed as inhibitors | S. pombe RE007 Vpr strain, BacTiter-Glo ATP luminescence, 24 h | 360,000 compounds, 0.21% hits; active means well fitted falling curve with a large enough effect; inconclusive means small, poorly fitted or top-dose-only effect; inactive means no such curve, though single readings can be large or run the other way; further: nearly all actives have a fitted effect of over 50% in size
#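 Fission yeast strain RE007, carrying one chromosomally integrated HIV-1 vpr copy, was seeded at OD 0.01 in PMG+AL medium with 23 nL pinned compound. After 24 h at 30 °C and 99% humidity, viability was read by BacTiter-Glo luminescence.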
# TbPYK inhibitor = blocks Trypanosoma brucei pyruvate kinase; TbPYK enzyme, Kinase-Glo Plus ATP luminescence, 45 min; Potency, µM (doses to about 76.8 µM), for the others: top-dose activity, negative = inhibition, actives largely listed as inhibitors; 410,000 compounds, 0.12% hits; further: nearly all actives have a fitted effect of over 50% in size
#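 Luminescent Kinase-Glo Plus end-point after 45 min room-temperature reaction of T. brucei pyruvate kinase started with 130 uM ADP (final). Buffer TEA 50 mM pH 7.2 with KCl, MgCl2, BSA, Tween-20; titration-based qHTS with fitted concentration-effect curves.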
# Sm TGR inh = inhibitors of Schistosoma mansoni thioredoxin glutathione reductase; AID 485364; purified TGR, DTNB reduction, TNB absorbance 405 nm; Potency, µM (series often up to 114 µM), for inactives: at the highest dose activity change, negative = inhibition, usual class: inhibitors; 360,000 compounds, 3% hits; further: nearly all actives have a fitted effect of over 60% in size
#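 TGR 20 nM + NADPH 100 uM (dispensed conc.), cpd preinc 15 min RT; start with NADPH (500 uM addition) then DTNB (15 mM addition). Kinetic TNB absorbance, 405 nm filter. Four-parameter Hill fit across titration.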
# * hit, by the source's call; ? = inconclusive; · = no result given. Rows were chosen to be rich in hits. Some 3.7% of all compounds tested hit in one or more screens of this group. Unless noted, the call rests on the fitted dose curve; in most records, active means well fitted curve in the direction sought with a large enough effect; inconclusive means small, poorly fitted or top-dose-only effect, or another doubt; inactive means no such curve, though single readings can be large; an effect the other way counts as inactive or inconclusive. On the % scale 0 is the no-effect control and ±100 the full control effect; potency means the concentration at half of the fitted maximal effect.
SMILES,FMDV inh,RE007 growth inh,TbPYK inhibitor,Sm TGR inh
CCCN1CCN(CCNC(=O)Nc2ccc(OC)c(OC)c2)CC1,-7.9%,·,0.1%,3.0%
CCCn1ccc2c(OCC(=O)Nc3ccccc3C(=O)OCC)cccc2c1=O,?,·,1.0%,-0.3%
COC(=O)[C@@H]1CCCN1C(=O)c1cnn(-c2nccc(-c3cc(C)sc3C)n2)c1C1CC1,29.5%,·,·,·
CC(C)C(NC(=O)OCc1ccccc1)C(=O)OCC(=O)NCc1ccco1 (stereo not drawn),-10.9%,-27.5%,-15.6%,28.2µM*
CC(=O)c1sc(NC(=O)CCS(=O)(=O)c2ccc(C)cc2)nc1C,-7.2%,8.3%,1.9%,35.5µM*
COc1cc(C(=O)OC(COCCC(C)C)CN2CCOCC2)cc(OC)c1OC (stereo not drawn),·,·,6.1%,·
Nc1c(C(=O)Nc2ccccc2F)sc2nc(-c3cccnc3)ccc12,35.4%,2.0%,-18.1%,-10.0%
COc1ccccc1Cn1c(-c2ccco2)nc2nc3ccccc3nc21,-12.4%,1.4%,1.2%,·
Cc1cc(NC(=O)CSCC(=O)Nc2cc(C(F)(F)F)ccc2N2CCCC2)no1,28.2µM*,12.3%,-8.1%,1.0%
Cc1ccc(Cl)cc1NC(=O)C1CC(=O)Nc2ncnn21 (stereo not drawn),-19.2%,7.6%,0.8%,-22.1%
O=C1CS/C(=N\N=C\c2ccco2)N1c1ccccc1,-1.5%,-14.9%,-0.3%,14.1µM*
COc1cccc(NC(=O)CN2C(=O)c3cccc4cccc2c34)c1,-5.6%,·,-5.8%,1.7%
CCn1c(C)c(C(C)=O)c(N2CCN(C(c3ccccc3)c3ccccc3)CC2)nc1=S,31.6µM*,5.3%,1.6%,?
CC(/C=N/n1c(-c2ccc(Cl)cc2)n[nH]c1=S)=C\c1ccco1,0.0%,·,?,-17.9%
S=C1SCN(Cc2ccco2)CN1Cc1ccco1,0.6%,35.5µM*,-8.7%,0.0%
Cc1ccc(SC[C@H](Cc2ccccc2)N2CCN(C)CCC2=O)cc1,-9.8%,-17.2%,0.4%,39.8µM*
O=C(C1CCN(c2ncnc3c2nc2n3CCCCC2)CC1)N1CCN(c2ccccc2)CC1,?,·,6.8%,0.2%
CN(Cc1ccccc1)C(=C(Cl)Cl)C(=C1NCCN1)[N+](=O)[O-],-3.0%,-1.0%,-2.9%,35.5µM*
O=C(NCc1ccco1)/C(=C/c1ccco1)NC(=O)c1ccc(Br)o1,-6.3%,-5.7%,4.0%,39.8µM*
CC(C)C(=O)Nc1cccc(COc2ccc(CN(Cc3ccccc3)C(=O)OC(C)(C)C)cc2)c1,11.2µM*,10.0%,-2.2%,·
Oc1cccc(C2c3[nH]c4ccccc4c3CCN2Cc2ccoc2)c1 (stereo not drawn),-25.3%,-0.5%,-5.1%,17.8µM*
CN(CCO)C(=O)c1cn(C2CCCN(Cc3cccc4ccccc34)C2)nn1 (stereo not drawn),-5.8%,·,·,·
O=C(/C=C/c1ccc(F)cc1)c1ccccc1Br,22.4µM*,?,-12.0%,-26.5%
CN(Cc1ccccc1C#N)S(=O)(=O)c1cccs1,-9.1%,-8.5%,-25.8%,7.2%
CC1CCN(C(=O)Cn2ncc3c4ccccc4n(Cc4ccc(Cl)cc4)c3c2=O)CC1,-9.5%,·,1.8%,-0.5%
SMILES,FMDV inh,RE007 growth inh,TbPYK inhibitor,Sm TGR inh
CCc1ccc(NC2CC(=O)N(CCc3ccc(OC)c(OC)c3)C2=O)cc1 (stereo not drawn),-24.1%,-10.7%,-21.0%,14.1µM*
CC(CCc1ccccc1)NC(=O)COC(=O)c1ccc(S(C)(=O)=O)c([N+](=O)[O-])c1 (stereo not drawn),?,16.6%,-2.4%,1.78µM*
CCc1ccc2[nH]c(=O)c(C(c3nnnn3CC3CCCO3)N3CCCc4ccccc43)cc2c1 (stereo not drawn),13.5%,-5.2%,0.4%,35.5µM*
COc1cccc(N2CCN(CC(=O)N3CCN(S(=O)(=O)c4ccc(Cl)cc4)CC3)CC2)c1,-24.7%,1.0%,0.3%,4.6%
Cc1ccc(C2/C(=C(\O)c3ccc4c(c3)OCCO4)C(=O)C(=O)N2CCCN(C)C)o1 (stereo not drawn),·,·,·,-32.2%
COc1ccc(N2CCN(S(=O)(=O)c3ccc4oc(=O)c5ncn(C)c5c4c3)CC2)cc1,-4.6%,·,2.3%,2.8%
CCOc1ccc(C(=O)NCC(c2ccco2)S(=O)(=O)c2cccs2)cc1 (stereo not drawn),8.5%,·,-1.3%,5.62µM*
CCOC(=O)N1CCC2(CC1)C(C#N)=C(N)Oc1n[nH]c(C)c12,-12.0%,-1.7%,2.2%,2.1%
CCOC(=O)C1=C(CC)OC(N)=C(C#N)C1c1ccc(NC(C)=O)cc1 (stereo not drawn),0.0%,6.1%,-11.2%,11.2µM*
CCc1ccc(NC2CC(=O)N(c3ccc(OC)cc3OC)C2=O)cc1 (stereo not drawn),·,-10.7%,9.0%,35.5µM*
CCn1c(=O)c([N+](=O)[O-])c(NCCN(C)C)c2ccccc21,-10.2%,2.2%,-12.9%,11.1%
Cc1c(Cl)cccc1NC(=O)Cn1nc(C)c2sc3ccccc3c2c1=O,-3.4%,·,0.5%,-2.3%
Oc1ccccc1-c1nc(NCC2CCCO2)c2ccccc2n1 (stereo not drawn),?,?,-1.1%,7.4%
Cn1c(CSc2nc3ccccc3n2C)nc2ccccc21,16.5%,18.8%,4.5%,12.2%
CCc1ccc(C(=O)NC2=NC(c3cc(OC)ccc3OC)CC(=O)N2)cc1 (stereo not drawn),-9.8%,·,0.5%,10.3%
CC1Oc2ccccc2N(Cc2cccc(F)c2)C1=O (stereo not drawn),-5.5%,-2.8%,-4.0%,89.1µM*
COc1ccc2[nH]c3c(c2c1)CCNC3c1ccc([N+](=O)[O-])o1 (stereo not drawn),-27.5%,·,-17.5%,0.891µM*
CCN(CC)C(=O)Cn1cc(SCC(=O)NCc2ccco2)c2ccccc21,-3.0%,-0.9%,-3.4%,-25.3%
CSCC[C@H](NC(=O)C1CCN(S(=O)(=O)c2ccc(C)cc2)CC1)C(=O)NCc1ccco1,0.4%,11.0%,-8.9%,44.7µM*
COC(=O)c1c(OCc2cccnc2)cc(=O)n2c1CCN(C(=O)c1ccc(OC)c(F)c1)CC2,-4.6%,·,·,·
CCN(CC)S(=O)(=O)c1ccc(OCC(=O)NCc2ccco2)cc1,-3.1%,-0.2%,-3.7%,22.4µM*
COC(=O)c1ccc(N2CCC(c3cc(-c4ccc(OC)cc4)n[nH]3)CC2)c([N+](=O)[O-])c1,?,6.5%,-9.6%,18.5%
CC(C)(C)OC(=O)N(CCc1ccccc1)Cc1ccc(OCc2cccc(NC(=O)C3CCC3)c2)cc1,?,-6.3%,-0.4%,·
COc1ccc(NC(=O)CN2C(=O)/C(=C3\SC(=S)N(C4CCS(=O)(=O)C4)C3=O)c3ccccc32)cc1 (stereo not drawn),?,42.4%,-0.1%,?
CCOc1ccccc1C(=O)Nc1cc2c(cc1N1CCCCC1)n(C)c(=O)n2C,-12.4%,·,1.1%,1.4%
SMILES,FMDV inh,RE007 growth inh,TbPYK inhibitor,Sm TGR inh
Cc1cc(Br)cn2c(Cc3ccsc3)c(-c3ccco3)nc12,35.5µM*,-8.7%,?,·
CC(=O)Cc1nsc(NC(=O)c2ccc(COc3ccccc3)o2)n1,8.5%,6.3%,0.0%,44.7µM*
NC1=C(Cl)C(=O)c2ccccc2C1=O,?,25.1µM*,-31.5%,·
O=C1CC(C(=O)Nc2cc(Cl)ccc2Cl)n2ncnc2N1 (stereo not drawn),36.4%,-0.9%,-7.5%,22.4µM*
CCCCCCn1c(N2CCCC2)nc2c1c(=O)n(C)c(=O)n2C,28.2µM*,-18.2%,0.6%,2.5%
CNc1ccc(C(=O)CC(O)CCC(C)C2OC(=O)CC(O)CC(=O)CC(O)CC(O)CC(O)CC(O)CC3(O)CC(O)C(C(=O)OC)C(CC(O[C@@H]4O[C@H](C)[C@@H](O)[C@H](N)[C@@H]4O)/C=C/C=C/C=C/C=C/C=C/C=C/C=C/C2C)O3)cc1 (stereo partly drawn),10.6%,·,·,·
O=c1c2ccccc2oc2cc(C#CC3(O)CCCCC3)ccc12,11.2µM*,-7.6%,-1.4%,·
COc1ccc(Nc2nc(CC(C)=O)ns2)cc1OC,19.1%,0.0%,-9.5%,12.6µM*
O=C(CN1CC[C@@]2(O)CCCC[C@H]2[C@@H]1c1ccc(F)cc1)NCc1ccco1,-9.0%,54.5%,2.3%,39.8µM*
O=C(NCc1cccnc1)c1ccccc1NS(=O)(=O)c1ccc(F)cc1F,-13.4%,-12.1%,-17.3%,39.8µM*
